# A number with no mark means an inactive call. For part of these data: Measured potencies and affinities stand elsewhere. Active and inactive are the calls of the source. Unless noted, no rule for the calls is given here.
# Key:
# [1] = antimalarial activity against Dd2 strain (AID 2302;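 active = growth inhibition above 50% at the single 2 µM test dose, taken to imply half-maximal potency below 2 µM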;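 also: 0% = DMSO untreated growth and 100% = chloroquine plus artemisinin killed control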); conditions: P. falciparum Dd2 in RBCs, LDH growth readout, 72 h; at 2 µM; hits give high values
# [2] = HepG2 cytotoxicity, primary screen, cytotoxicity control for P. falciparum antimalarial project, cell-based, ATP luminescence (AID 2303;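 active = inhibition above 50%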;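 also: 0% = DMSO wells and 100% = digitonin-killed cells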); conditions: HepG2 viability, 24-48 h, at 10 µM, hits give high values
# [3] = target: L-lactate dehydrogenase (Plasmodium falciparum (isolate CDC / Honduras)) (UniProt Q27743); assay: PfLDH activity inhibition – cell lysate, 3D7 strain, counter-screen for P. falciparum growth inhibition project (AID 2304);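 also: 0% = vehicle and 100% = reference inhibitor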; conditions: P. falciparum 3D7 crude extract, LDH APAD/NBT absorbance; at 2 µM; hits give high values
# [4] = inhibition of 3D7 malaria parasite growth – strain 3D7 (AID 2306);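 also: 0% = DMSO wells and 100% = chloroquine plus artemisinin control wells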; conditions: P. falciparum 3D7 erythrocytic growth, LDH absorbance, 72 h; at 2 µM; hits give high values
# [5] = target: Calcium-dependent protein kinase 1 (Plasmodium falciparum (isolate 3D7)) (UniProt P62344); assay: PfCDPK1 kinase inhibitors, biochemical, TCAMS library (AID 1159585; cut-off not given, nearly all actives have IC50 up to about 0.98 µM;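 also: inhibitors leave more ATP so luminescence rises with inhibition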); conditions: recombinant PfCDPK1, Kinase-Glo ATP depletion luminescence
# [6] = target: Plasmodium falciparum protein kinase 6 (PK6, PF3D7_1337100) (UniProt Q8IDW1); assay: PfPK6 kinase inhibitors, biochemical, TCAMS library (AID 1159586); conditions: recombinant PfPK6, Kinase-Glo ATP depletion luminescence
# [7] = target: Protein kinase 7 (PK7), Plasmodium falciparum 3D7 (PF3D7_0213400) (UniProt Q7YTF7); assay: inhibition of Plasmodium PK7 catalytic activity – biochemical, TCAMS antimalarial set, Kinase-Glo luminescence (AID 1159587); conditions: recombinant PfPK7, Kinase-Glo ATP depletion luminescence
# [8] = target: Calcium-dependent protein kinase 4 (Plasmodium falciparum (isolate 3D7)) (UniProt Q8IBS5); assay: PfCDPK4 kinase inhibitors, biochemical, TCAMS library (AID 1159588; cut-off not given, nearly all actives have IC50 up to about 0.91 µM); conditions: recombinant PfCDPK4, Kinase-Glo ATP depletion luminescence
# Calcium-dependent protein kinase 4 (Plasmodium falciparum (isolate 3D7)), sequence (Q8IBS5 whole entry, looked up): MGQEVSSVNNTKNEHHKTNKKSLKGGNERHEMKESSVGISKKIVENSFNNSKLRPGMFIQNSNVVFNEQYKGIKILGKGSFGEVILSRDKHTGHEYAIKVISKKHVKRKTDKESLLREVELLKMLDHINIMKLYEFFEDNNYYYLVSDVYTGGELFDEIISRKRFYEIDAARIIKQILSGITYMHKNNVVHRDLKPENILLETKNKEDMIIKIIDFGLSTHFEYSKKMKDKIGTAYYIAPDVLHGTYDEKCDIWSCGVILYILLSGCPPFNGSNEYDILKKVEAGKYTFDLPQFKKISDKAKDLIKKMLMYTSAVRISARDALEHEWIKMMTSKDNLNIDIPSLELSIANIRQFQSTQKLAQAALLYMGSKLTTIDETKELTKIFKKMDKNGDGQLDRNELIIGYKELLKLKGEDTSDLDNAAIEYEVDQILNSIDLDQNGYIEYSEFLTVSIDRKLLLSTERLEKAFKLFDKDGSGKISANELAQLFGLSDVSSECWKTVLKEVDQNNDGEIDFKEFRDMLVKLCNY
# Plasmodium falciparum protein kinase 6 (PK6, PF3D7_1337100), sequence (Q8IDW1 1-305): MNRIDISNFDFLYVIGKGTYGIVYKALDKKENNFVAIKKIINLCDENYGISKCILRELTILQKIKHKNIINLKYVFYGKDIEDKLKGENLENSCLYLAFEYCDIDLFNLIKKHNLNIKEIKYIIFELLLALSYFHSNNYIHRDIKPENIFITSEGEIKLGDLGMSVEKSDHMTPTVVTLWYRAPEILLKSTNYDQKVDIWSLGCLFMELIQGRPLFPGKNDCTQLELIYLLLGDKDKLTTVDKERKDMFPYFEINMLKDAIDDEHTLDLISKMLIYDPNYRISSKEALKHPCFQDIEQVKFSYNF
# L-lactate dehydrogenase (Plasmodium falciparum (isolate CDC / Honduras)), sequence (Q27743 whole entry, looked up): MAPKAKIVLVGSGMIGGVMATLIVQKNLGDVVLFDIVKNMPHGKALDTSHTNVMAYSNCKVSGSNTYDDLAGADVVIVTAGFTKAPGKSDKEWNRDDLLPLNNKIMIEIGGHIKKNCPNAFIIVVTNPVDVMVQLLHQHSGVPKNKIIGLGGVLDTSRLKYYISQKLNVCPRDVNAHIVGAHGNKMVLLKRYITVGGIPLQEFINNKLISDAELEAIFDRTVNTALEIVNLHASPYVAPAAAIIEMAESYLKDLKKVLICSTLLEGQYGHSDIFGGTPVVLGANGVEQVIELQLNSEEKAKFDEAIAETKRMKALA
# Calcium-dependent protein kinase 1 (Plasmodium falciparum (isolate 3D7)), sequence (P62344 whole entry, looked up): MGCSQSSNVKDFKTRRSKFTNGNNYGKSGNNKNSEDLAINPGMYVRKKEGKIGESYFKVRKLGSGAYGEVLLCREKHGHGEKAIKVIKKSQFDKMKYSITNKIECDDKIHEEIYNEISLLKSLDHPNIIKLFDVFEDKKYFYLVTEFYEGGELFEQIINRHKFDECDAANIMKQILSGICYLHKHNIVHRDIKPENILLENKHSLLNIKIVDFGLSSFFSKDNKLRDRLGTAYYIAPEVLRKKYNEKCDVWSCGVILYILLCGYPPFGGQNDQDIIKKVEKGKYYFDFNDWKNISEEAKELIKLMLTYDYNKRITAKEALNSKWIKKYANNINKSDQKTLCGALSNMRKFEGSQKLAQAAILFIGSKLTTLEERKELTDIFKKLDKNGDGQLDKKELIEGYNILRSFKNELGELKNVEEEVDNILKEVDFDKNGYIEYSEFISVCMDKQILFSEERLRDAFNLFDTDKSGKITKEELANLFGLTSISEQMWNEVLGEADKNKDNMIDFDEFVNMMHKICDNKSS
# Protein kinase 7 (PK7), Plasmodium falciparum 3D7 (PF3D7_0213400), sequence (Q7YTF7 1-343): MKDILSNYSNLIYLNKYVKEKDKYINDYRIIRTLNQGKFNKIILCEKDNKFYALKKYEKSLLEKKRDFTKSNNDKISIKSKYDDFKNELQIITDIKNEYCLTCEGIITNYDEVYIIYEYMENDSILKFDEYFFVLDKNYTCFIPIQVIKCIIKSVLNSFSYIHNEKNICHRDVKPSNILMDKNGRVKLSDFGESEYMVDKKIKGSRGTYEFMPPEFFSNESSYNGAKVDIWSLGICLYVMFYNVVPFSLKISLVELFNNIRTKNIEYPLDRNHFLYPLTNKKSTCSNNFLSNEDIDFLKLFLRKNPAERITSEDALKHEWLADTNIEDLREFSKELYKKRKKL
SMILES,growth inhibition [1],inhibition [2],inhibition [3] [%],growth inhibition [4],outcome [5],outcome [6],outcome [7],outcome [8]
COc1ccc2nccc(N3CCCN(CCNCc4ccc5c(n4)NC(=O)CS5)CC3)c2n1,10%,8%,-2,100% (active),inactive,inactive,inactive,inactive
O=C(NCCCCN1CC=C(c2ccc3c(c2OCC2CC2)CCCC3)CC1)c1ccc(-c2ccc(C(F)(F)F)cc2)cc1,60% (active),25%,-10,93% (active),inactive,inactive,inactive,inactive
C=CCOc1ccc(-c2c(C)[nH]c(C)c(Br)c2=O)cc1,96% (active),5%,-3,98% (active),inactive,inactive,inactive,inactive
COc1cc2nc(N3CCN(C(=O)c4ccco4)CC3)nc(NCc3ccccc3)c2cc1OC,99% (active),16%,-5,101% (active),inactive,inactive,inactive,inactive
Cc1cc(=O)c2cc(Oc3cccc(OC(F)(F)F)c3)ccc2[nH]1,80% (active),9%,2,90% (active),inactive,inactive,inactive,inactive
Cc1cccc2[nH]c(-c3ccc(-c4cccc(NC(=O)Cc5cnc[nH]5)c4)cc3)nc12,21%,13%,-4,98% (active),inactive,inactive,inactive,inactive
c1ccc(-c2ccc3c(Nc4ccc5[nH]ncc5c4)ccnc3c2)nc1,99% (active),99% (active),4,100% (active),inactive,inactive,inactive,inactive
Cc1ccc(C2CCN(CCCCNC(=O)c3ccc(NC(=O)c4ccc(Cl)cc4)cc3)CC2)c(C)c1,10%,23%,-1,96% (active),inactive,inactive,inactive,inactive
CCCC(=O)Nc1ccc(Cl)c(NC(=O)COc2cc(C)ccc2C(C)C)c1,67% (active),2%,0,87% (active),inactive,inactive,inactive,inactive
C[C@H](Cc1ccc(CCc2ccc(C[C@@H](C)NC[C@H](O)c3cccc(Cl)c3)cc2)cc1)NC[C@H](O)c1cccc(Cl)c1,92% (active),100% (active),2,95% (active),inactive,inactive,inactive,inactive
O=C1CCCN1CCCNCc1cccc(-c2cccc(-c3nc4ccc(C(F)(F)F)cc4[nH]3)c2)c1,90% (active),28%,-3,101% (active),inactive,inactive,inactive,inactive
Cc1cc(N[C@@H](Cc2ccccc2)C(=O)NCCOc2ccccc2)nc(NCCc2ccccn2)n1,42%,12%,-2,92% (active),inactive,inactive,inactive,inactive
Cc1ccc(NC(=O)c2ccc3ncccc3c2)cc1OC1CCN(Cc2ccc(F)cc2)CC1,22%,6%,1,91% (active),inactive,inactive,inactive,inactive
CNCCNCc1cccc(-c2ccc(-c3nc4ccc(C(F)(F)F)cc4[nH]3)s2)c1,85% (active),31%,4,98% (active),inactive,inactive,inactive,inactive
CCc1cc2c(=O)c(-c3nc(C)cs3)c(N)oc2c(CN2CCCCC2)c1O,97% (active),-2%,0,99% (active),inactive,inactive,inactive,inactive
CCOC(=O)c1ccc(OCCOc2ccccc2)cc1,-3%,63% (active),-1,99% (active),inactive,inactive,inactive,inactive
COc1ccc2nc3cc(Cl)ccc3c(NCCCCNc3c4ccc(Cl)cc4nc4ccc(OC)cc34)c2c1,99% (active),20%,6,99% (active),inactive,inactive,inactive,inactive
O=C(Nc1ccc(OC(F)(F)F)cc1)NC1CCN(c2ccnc3ccccc23)C1 (configuration not stated),89% (active),25%,1,101% (active),inactive,inactive,inactive,inactive
Nc1ccnc(N2CCC(CCOc3ccnc4cc(Cl)ccc34)CC2)c1,99% (active),34%,4,100% (active),inactive,inactive,inactive,inactive
O=C(Nc1ccccc1)c1cccc(Nc2nccc(Nc3ccc(Oc4ccccc4)cc3)n2)c1,11%,6%,-1,98% (active),inactive,inactive,inactive,inactive

SMILES,growth inhibition [1],inhibition [2],inhibition [3] [%],growth inhibition [4],outcome [5],outcome [6],outcome [7],outcome [8]
Cc1cccc2[nH]c(-c3ccc(-c4cccc(NC(=O)Nc5ccc(F)c(F)c5F)c4)cc3)nc12,89% (active),40%,2,100% (active),inactive,inactive,inactive,inactive
CCOc1cc(NCCCNc2ncc([N+](=O)[O-])cc2C)nc2ccccc12,64% (active),10%,2,84% (active),inactive,inactive,inactive,inactive
Cn1cnc(CCNC(=O)c2ccc(-c3cccc(-c4nc5ccc(F)cc5[nH]4)c3)cc2)c1,24%,23%,-5,100% (active),inactive,inactive,inactive,inactive
CCCCc1ccc(C(=O)Nc2ccc3nc(N4CCN(CC)CC4)cc(C)c3c2)cc1,13%,32%,4,91% (active),inactive,inactive,inactive,inactive
COC(=O)c1cccc(NC(=O)NC2CCN(c3ccnc(Nc4ccc(F)cc4)n3)C2)c1 (configuration not stated),83% (active),5%,3,100% (active),inactive,inactive,inactive,inactive
CCc1ccnc2c(N3CCCC3=O)cc(C(=O)N[C@@H](Cc3ccccc3)[C@H](O)CNC3CCOCC3)cc12,98% (active),2%,4,99% (active),inactive,inactive,inactive,inactive
O=C(C1CCN(c2nnnn2-c2ccccc2)CC1)N1CCc2ccccc2C1,97% (active),-7%,-9,97% (active),inactive,inactive,inactive,inactive
CC1CN(Cc2cccc(-c3ccc(-c4nc5ccccc5[nH]4)cc3)c2)CC(C)O1 (configuration not stated),88% (active),37%,-6,90% (active),inactive,inactive,inactive,inactive
Cc1cc(N[C@@H](Cc2ccccc2)C(=O)NCCCOC(C)C)nc(NCCc2ccc(F)cc2)n1,36%,15%,0,101% (active),inactive,inactive,inactive,inactive
Cc1cnc(C(=O)Nc2ccc3c(c2)CCCN(Cc2c[nH]c4cnccc24)C3)cn1,20%,0%,-3,92% (active),inactive,inactive,inactive,inactive
N#Cc1ccc(N[C@@H](CC2CCCCC2)C(=O)Nc2ccc(-c3ccccc3)cc2)c2ccccc12,99% (active),34%,-8,100% (active),inactive,inactive,inactive,inactive
CN1CCC(NCc2ccc(-c3ccc(C(F)(F)F)cc3)cc2)CC1,71% (active),54% (active),5,99% (active),inactive,inactive,inactive,inactive
COc1cc(OC)cc(C(=O)N2CCOC(CCN3CCC(c4ccccc4)CC3)(c3ccc(Cl)c(Cl)c3)C2)c1 (configuration not stated),61% (active),13%,1,85% (active),inactive,inactive,inactive,inactive
CC1CN(c2cc(=O)n(Cc3ccc(NC(=O)Nc4ccc(-c5ccccc5)cc4)cc3)cn2)CC(C)N1 (configuration not stated),20%,0%,-1,87% (active),inactive,inactive,inactive,inactive
Cc1cc(O)c2c3c1C(=O)C=C1C3c3c(c(O)cc(O)c3C(=O)C1(C)C)C2=O (configuration not stated),46%,45%,-3,98% (active),inactive,inactive,inactive,inactive
COc1ccc(CCN(C)CCCN2CCC(NC(=O)c3cccc4c(=O)c5ccccc5sc34)CC2)cc1OC,79% (active),67% (active),4,97% (active),inactive,inactive,inactive,inactive
COc1ccc(CNCC2CCC(CNCCc3ccccc3)CC2)cc1Cl (configuration not stated),29%,23%,-2,100% (active),inactive,inactive,inactive,inactive
NCCNc1ccnc2cc(Cl)ccc12,54% (active),9%,4,101% (active),inactive,inactive,inactive,inactive
CCOc1ccc2nc3cc(NC(=O)c4ccco4)ccc3c(N)c2c1,56% (active),36%,-1,101% (active),inactive,inactive,inactive,inactive
